# Assay results published in PubChem BioAssay AID1566 (Sanford-Burnham Center for Chemical Genomics, 2009).
# About 1,800 (0.62%) of roughly 290,000 compounds were called active. This is one part of a sample in which actives are shown more often than they occur. A number with no mark means an inactive call. No stated cut-off is given here; in the data, active means inhibition above about 50%; inactive means the rest.
# Assay: inhibition of NOD2-driven NF-kB reporter – cell-based, luminescence, uHTS, HEK293 (AID 1566)
# Conditions: HEK293 NOD2/NF-kB luciferase reporter, at 4 µM, stronger effect = higher value
row,Structure (SMILES),inhibition
1,COc1ccc(S(=O)(=O)N/N=C\c2ccc3c(c2)OCO3)cc1,29.5%
2,CCC(=O)c1ccc(O)c(CC=C(C)C)c1,54.6% (active)
3,C=CCOc1ccc(/C=C2\C(=N)N3N=C(S(=O)(=O)CC)SC3=NC2=O)cc1OC,28.5%
4,COc1cccc(-c2cc(C(F)(F)F)n3ncc(C(=O)N4CCc5ccccc5C4)c3n2)c1,17.4%
5,Cc1cc(=O)[nH]c2ccc(S(=O)(=O)Nc3ccccc3)cc12,4.4%
6,CCOc1ccccc1/C=N/Nc1ccccc1[N+](=O)[O-],-58%
7,CCCc1ccc(-c2cc(C(=O)Nc3ccc([N+](=O)[O-])cn3)c3ccccc3n2)cc1,-29.8%
8,O=C(NCCN1CCOCC1)c1ccc(Cl)c(Cl)c1,-11.3%
9,CC(NS(=O)(=O)c1ccc(Cl)cc1)C(=O)N1CCOCC1 (stereo not drawn),-4.3%
10,Cc1ncc(CO)c(/C=N/Nc2cccc(Cl)n2)c1O,-52.5%
11,CC(C)(C)c1ccc(C(=O)NC(=S)Nc2nc3c(s2)CCCC3)cc1,60.3% (active)
12,Cc1ncc(CO)c(CNc2ccc(Oc3ccccc3)cc2)c1O,50.4% (active)
13,CC(=O)c1c(C)oc2ccc(OCc3ccccc3)cc12,-10.9%
14,CCCn1cnnc1CNC(=O)C1CCC(=O)N(CCc2ccc(OC)cc2)C1 (stereo not drawn),-2.5%
15,COc1ccc(-c2cc(C(F)(F)F)c(C#N)c(SCC(=O)O)n2)cc1,9.7%
16,COc1ccc(Cn2c(=O)[nH]c3cc(C(=O)N4CCN(c5ccccn5)CC4)ccc3c2=O)cc1,3%
17,Cc1ccc(C(=O)N/N=C\c2ccc([N+](=O)[O-])o2)cn1,36%
18,Cc1nc2ccccc2c(=O)n1N,-3.2%
19,CC(=O)NC1=C(NC2CCS(=O)(=O)C2)C(=O)c2ccccc2C1=O (stereo not drawn),5.3%
20,Cc1ccccc1N/N=C/c1sc(=O)n(Cc2cccc(C(=O)O)c2)c1Cl,51.6% (active)
21,c1ccc(-c2ccccc2OCCCN2CCOCC2)cc1,-29.3%
22,COCCn1c(C)cc(C(=O)COc2cccnc2[N+](=O)[O-])c1C,4.6%
23,COc1ccccc1NC(=O)CSc1n[nH]c(-c2cccnc2)n1,8.6%
24,Cc1ccc(C(=O)N/C(=C\c2ccc(-c3ccccc3[N+](=O)[O-])o2)C(=O)NCCCN2CCOCC2)cc1,38.2%
25,COC(=O)c1c(-c2cccs2)csc1NC(=O)CSc1ncnc2sc(C)c(C)c12,51.2% (active)

row,Structure (SMILES),inhibition
1,CCCSc1nnc(CSc2nc3ccccc3s2)n1-c1ccccc1,2.7%
2,Cc1nc2ccccc2c2oc(C(=O)NCc3ccc4c(c3)OCO4)cc12,45.9%
3,CCN(CC)CCNC(=O)c1cc(S(=O)(=O)N2CCc3ccccc32)cn1C,27.1%
4,CC(=O)Nc1nc(C)c(C(C)=O)s1,-12.2%
5,COc1ccccc1NC(=O)CSC1=NC(=O)C(Cc2ccccc2)C(=O)N1 (stereo not drawn),-3%
6,O=C(O)c1ccccc1C(=O)c1ccc(Oc2ccccc2)cc1,-0.9%
7,COc1ccc(OCCSc2nc(C)c(Cc3ccccc3)c(=O)[nH]2)cc1,25.5%
8,Cc1cc(C)c2nc(Cl)c(CN(Cc3ccco3)C(=O)Nc3ccccc3C)cc2c1,-17.6%
9,CCCN1C(=O)/C(=C/c2c(N3CCNC(=O)C3CC(=O)OCC)nc3c(C)cccn3c2=O)SC1=S (stereo not drawn),44.3%
10,CCn1c(CNc2ccc(Cl)cc2)nnc1SCC(=O)OC1CCCCC1,4.4%
11,Cc1ccc(CN(CC(=O)NCCc2ccccc2)C(=O)CCCC(=O)Nc2cc(C)on2)cc1,-8.6%
12,Cc1ccccc1-c1cn(-c2ccccc2)c(=S)[nH]1,-47.3%
13,C[C@H]1O[C@@H](O[C@H]2[C@@H](O)C[C@H](O[C@H]3[C@@H](O)C[C@H](O[C@H]4CC[C@@]5(C)[C@H](CC[C@@H]6[C@@H]5C[C@@H](O)[C@]5(C)[C@@H](C7=CC(=O)OC7)CC[C@]65O)C4)O[C@@H]3C)O[C@@H]2C)C[C@H](O)[C@@H]1O,77.7% (active)
14,CCc1cc(=O)oc2cc(C)cc(OCC(=O)C(C)(C)C)c12,8.9%
15,CCOC(=O)C1CCN(C(=O)CS(=O)(=O)Cc2nc(-c3ccccc3Cl)oc2C)CC1,17.3%
16,CCOC(=O)N1CCN(S(=O)(=O)N2CCCC(C(=O)NCCCN3CC(C)CC(C)C3)C2)CC1 (stereo not drawn),-13.2%
17,COc1ccccc1N/N=C/c1c(CO)cnc(C)c1O,-3.8%
18,COc1cc(/C=N/N2CCN(Cc3ccc(C)cc3)CC2)cc(OC)c1O,2.5%
19,COc1cc(-c2nc(-c3ccccn3)no2)cc(OC)c1OC,-18.2%
20,Cc1ccc(NC(=O)c2ccc3c(c2)OCCO3)cc1S(=O)(=O)Nc1cccc(Cl)c1,10.3%
21,Cc1ccccc1C(=O)Nc1ccc(N2CCN(C(=O)c3ccco3)CC2)cc1,3.9%
22,COc1ccc(OC)c(S(=O)(=O)N(C)CC(=O)Nc2ccc3c(c2)OCO3)c1,4.6%
23,Cc1ccn2cc(C(=O)N3CCCC(Nc4ccc(F)cc4)C3)nc2c1 (stereo not drawn),-9.3%
24,Cc1c(O)nc(SCC(=O)Nc2cccc(C(F)(F)F)c2)n(-c2ccccc2)c1=O,-0.1%
25,Cc1ccc(NC2CCCN(C(=O)CCn3nccc3C)C2)cc1C (stereo not drawn),-4%

row,Structure (SMILES),inhibition
1,O=c1[nH]c(C2CCN(S(=O)(=O)Cc3ccccc3)CC2)nc2c1nnn2Cc1ccccc1,5%
2,CCN=C1NN=C(c2cc(C)n(CCc3ccccc3)c2C)CS1,0.1%
3,O=C(NC1CCCC1)C(NS(=O)(=O)c1cccc2nsnc12)c1ccccc1 (stereo not drawn),15.9%
4,CCN1CCN(Cc2ccc(NC(=O)c3cc(NC(=O)C(=O)c4c[nH]c5ccccc45)cc(OC)c3)cc2C(F)(F)F)CC1,5.4%
5,O=C(c1cccc(S(=O)(=O)N2CCCC2)c1)c1cccc(S(=O)(=O)N2CCCC2)c1,32.8%
6,CCC(=O)Nc1cc2nn(-c3ccccc3)nc2cc1Cl,-189%
7,COc1ccccc1CNC(=O)CCc1nnc2ccc(NCCCN3CCCC3=O)nn12,12.8%
8,CCc1nnc(NC(=O)c2ccc(S(=O)(=O)N3CCc4ccccc4C3)cc2)s1,25.4%
9,Cc1oc(-c2ccc3c(c2)OCCO3)cc1C(=O)O,79% (active)
10,Cn1ccnc1C(=O)c1ccc(S(=O)(=O)N2CCCC2)cc1,14.8%
11,Cc1nnsc1C(=O)NC1CCCc2c1cnn2-c1ccccc1F (stereo not drawn),51.1% (active)
12,Cc1cc(C2=NNC(=NC3CC3)SC2)c(C)n1-c1ccccc1,90.5% (active)
13,O=c1c2ccccc2c(C=Nc2ccc(S(=O)(=O)N3CCCCC3)cc2)c(O)n1-c1ccc(Cl)cn1,-6.9%
14,COc1ccc(-n2c(C)cc(C(=O)COC(=O)c3cc(NC(=O)c4cccs4)c(OC)c(OC)c3)c2C)cc1,12.4%
15,COc1ccc(NC(=O)c2cccc(OC(=S)N3CCOCC3)c2)cc1,18.5%
16,COc1ccccc1/C=C/C(=O)/C=C/c1ccccc1O,50.2% (active)
17,C=CCSc1nc2sc(C)c(C)c2c(=O)[nH]1,7.9%
18,CCN(CC)C(=O)CNc1ccc(C(F)(F)F)cc1[N+](=O)[O-],4.7%
19,COc1ccnc(Oc2ccccc2)c1C(=O)N/C=N/OCc1ccccc1F,2.7%
20,Cc1nn(-c2ccccc2)c(=O)c2ccccc12,-1.4%
21,O=C(O)COc1ccccc1/C=N/NC(=O)CSc1nc2ccccc2s1,-0.7%
22,COCC(C)n1c(C)cc(C(=O)COC(=O)CNC(=O)c2ccccc2)c1C (stereo not drawn),20.5%
23,COC(=O)C(Cc1ccc(O)cc1)NC(=O)C(C)NC(=O)c1ccc(C(C)(C)C)cc1 (stereo not drawn),-9.1%
24,COc1ccc(Nc2cc(Nc3ccccc3)ncn2)cc1,-87%
25,CCOC(=O)C1=NN(c2ccccc2)C2C(=O)N(c3ccccc3OC)C(=O)C12 (stereo not drawn),21.2%

row,Structure (SMILES),inhibition
1,O=C(Nc1cccc(S(=O)(=O)Nc2ccc(Cl)cc2)c1)c1ccc2c(c1)OCCO2,55.7% (active)
2,Cc1cc(/C=N/Nc2ccc([N+](=O)[O-])cn2)c(C)n1-c1ccccc1,8.4%
3,COc1cccc(N2CC(C(=O)Nc3nnc(SCCN4CCOCC4)s3)CC2=O)c1 (stereo not drawn),14.1%
4,O=c1c2ccccc2cnn1CCOc1cccc(Br)c1,-63.9%
5,Fc1ccccc1NC(=S)NNc1ncc(C(F)(F)F)cc1Cl,13.7%
6,CC(=O)N(c1ccccc1)C1CCCC1,16.4%
7,COc1ccccc1/C=C1\SC(=S)N(CCC(=O)N2CCCCC2CCO)C1=O (stereo not drawn),5.9%
8,COC(=O)c1c(-c2ccccc2)csc1NC(=O)CSc1ncnc2sc(C)c(C)c12,34.6%
9,C=CCc1ccccc1OCC(=O)O,-5.4%
10,Nc1ccc(-c2nc3c(Cl)cc(N)cc3[nH]2)cc1,55.1% (active)
11,CCC(=O)N1CCN(c2ccc(NC(=S)NC(=O)COc3ccccc3)cc2)CC1,8.2%
12,COc1ccc(Nc2cc(Sc3ccc(OC)cc3)ncn2)cc1,55.2% (active)
13,CCCc1nc2ccccc2c(C(=O)OCC(=O)Nc2cccc(S(=O)(=O)N3CCOCC3)c2)c1CC,-4.4%
14,CCCS(=O)(=O)c1nc(S(=O)(=O)c2ccc(C)cc2)c(N2CCN(CC)CC2)s1,-12.7%
15,COc1ccc(/C=C2\CCC/C(=C\C=N\N(C)C)C2=O)cc1,-25.5%
16,COc1ccc(-c2cc(=O)oc3c(C)c(OCC(=O)NCC4CCC(C(=O)O)CC4)ccc23)cc1 (stereo not drawn),23.3%
17,CCSc1nsc(NC(=O)Nc2cccc(OC)c2)n1,17.5%
18,S=C(NCc1cccnc1)Nc1cccc2ccccc12,-6.2%
19,C(C#CCCCCCCCCC[n+]1ccccc1)#CCCCCCCCCC[n+]1ccccc1,68% (active)
20,COc1ccc(Cn2c(C3CC3)nc3ccc(NC(=O)c4ccco4)cc3c2=O)cc1,-43.8%
21,Nc1cc(=O)[nH]c(SCc2ccc(Cl)cc2Cl)n1,58.1% (active)
22,CCOC(=O)C1CCN(S(=O)(=O)c2c(C)n(C)c(=O)n(C)c2=O)CC1,-0.5%
23,CCc1nnc(NC(=O)COc2ccccc2[N+](=O)[O-])s1,-7.9%
